Experimental findings from PubChem BioAssay (NCI) are described below.

SMILES strings stand for the structures. Where “and” joins values, the source holds several entries; their conditions need not be identical. Identical values can stand only once. Compounds without any hit were thinned out: in the full panel of roughly 83,000, 20% have a hit.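 Note: values are percent growth. 100 is the growth of untreated cells, values between 100 and 0 indicate rising inhibition; between -100 and 0 indicates cell death.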 Calls of active or inactive are those of the source. How the source made its calls: active means growth percent below 10; inactive means the rest.

The test system of the first assay is CCRF-CEM leukemia. Briefly: NCI-60 one-dose screen, 48 h (100 = growth as untreated, 0 = no growth, -100 = all killed). Particulars: 10 µM unless noted.
Take `CN1CCN(c2ccc(Nc3nc(NCCNS(=O)(=O)c4ccc(Cl)cc4)c4sccc4n3)cc2)CC1`: the growth was 75.7% (inactive).
The same measure, in the same setting: in the case of `COc1cc(-c2nc(-c3ccccc3)[nH]c2-c2ccnc(NCCCNS(=O)(=O)c3ccc(C(F)(F)F)cc3)n2)ccc1Cl` it was 6.64% (active) and 21.7% (inactive).
On the same count and under the same terms, as for `CC1(C)CC[C@]23CC[C@]4(C)[C@H](CC[C@@H]5[C@@]6(C)CC[C@H](N)C(C)(C)[C@@H]6CC[C@]54C)[C@H]2[C@H]1OC3`, the figure is -5.4% (active); as for `Clc1ccc2[nH]cc(-c3nn4cc(-c5cccnc5)nc4s3)c2c1`, 84.3% (inactive).
On the same count and under the same terms, as for `NS(=O)(=O)c1ccc(Nc2nc(N/N=C/c3ccc4c(c3)OCO4)nc(Nc3ccccc3)n2)cc1`, the figure is 16.3% (inactive); as for `Brc1cc(-c2cc(-c3ccc4c(c3)OCCO4)[nH]n2)cs1`, 23.4% (inactive).
On to `CC1=C(C)C(=O)C(Nc2ccc(C)c(C)c2)=C(Br)C1=O`, for which the growth was -16.8% (active).
With `COC(=O)N1CCN(CCNCc2ccc(NC(=O)c3ccc(C)c(C#Cc4cnc5cccnn45)c3)cc2C(F)(F)F)CC1`, the growth was 10.8% (inactive).
Consider `O=C(CCCCCCN1CC(=O)N2[C@@H](c3cccs3)c3[nH]c4ccccc4c3C[C@H]2C1=O)NO`, for which the growth is 24.2% (inactive).
Turning to `C=C(C)[C@@H]1CC[C@]2(C(=O)N3CCN(C)CC3)CC[C@]3(C)[C@H](CC[C@@H]4[C@@]5(C)CC[C@H](OP(=O)(OCC)OCC)C(C)(C)[C@@H]5CC[C@]43C)[C@@H]12`, the growth is 35.4% (inactive).
Same read-out and setting: as for `CC(=O)N(O)CCCCCNC(=O)CCC(=O)N(O)CCCCCNC(=O)CCC(=O)N(O)CCCCCN(CCCCCCCCCC[P+](c1ccccc1)(c1ccccc1)c1ccccc1)CCCCCCCCCC[P+](c1ccccc1)(c1ccccc1)c1ccccc1`, the figure is 5.87% (active); as for `Cc1[nH]c(C(=O)Nc2ccccc2OCc2cccc(C(=O)NCCN)c2)cc1Cl`, 27.4% (inactive); as for `CCOC(=O)Nc1ccc2c(ccn2C(=O)c2cccc(F)c2)c1`, 16.7% (inactive).
Still for that read-out and setting: as for `O=C(Nc1ccc(N=Cc2c(O)[nH]c3ccccc23)cc1)Nc1ccc(S(=O)(=O)Nc2ncccn2)cc1`, the figure is 109% (inactive).
Turning to `Fc1cccc(Cl)c1/C=N/Nc1nc(N/N=C/c2c(F)cccc2Cl)nc(N2CCCCC2)n1`, the growth is 22.3% (inactive).
As for `CCc1nnc(NC(=O)c2cc(-c3ccc(Cl)cc3Cl)oc2C)s1`, the growth was 97.6% (inactive).
As for `C/C(=N\NC(=O)Nc1ccccc1)c1nnn(-c2ccc([N+](=O)[O-])cc2)c1C`, the growth is 105% (inactive).
For `C#C[C@]1(O)CC[C@H]2[C@@H]3CC=C4c5sc(Nc6cc(Cl)ccc6OC)nc5CC[C@]4(C)[C@H]3CC[C@@]21C`, the growth is 8.93% (active).
The same measure, in the same setting: as for `O=C(O)CC1CCN(c2ccc3nnc(Cl)n3n2)CC1`, the figure is 111% (inactive); as for `Cc1cc2nc(C(Cl)Cl)nc(-c3ccc(S(=O)(=O)N(C)C)cc3)n2n1`, 40.8% (inactive); as for `CCOC(=O)c1ccccc1NC1=C(Cl)C(=O)c2nc(C)ccc2C1=O`, 84.3% (inactive).
The same measure, in the same setting: in the case of `Cc1ccc([C@H]2c3[nH]c4ccccc4c3C[C@H]3C(=O)N(CCCCCCC(=O)NO)CC(=O)N23)s1` it was 22% (inactive).
The same measure, in the same setting: in the case of `NC1CC2(CCN(c3cnc(C(=O)Nc4cc(F)cc5cccnc45)cn3)CC2)C1` it was 34.7% (inactive).
Turning to `O=C(CSc1nc2ccccc2c(=O)n1-c1ccc(Cl)cc1)N/N=C/c1ccc(Oc2ccc(Cl)cc2)cc1`, the growth was -2.67% (active).
Still for that read-out and setting: as for `CCCCSC1=C(Cl)CN(c2ccc(Cl)cc2)C1=O`, the figure is 89.9% (inactive).
In the case of `CC(=O)/C(N=Nc1ccc2oc(=O)ccc2c1)=C(\C)O`, the growth is 13.1% (inactive).
With `CCOC(=O)c1c(NC(=O)c2ccc(C(F)(F)F)cc2)sc2c3c(ccc12)OCN(C)C3`, the growth is 2.17% (active).

A further assay concerns MOLT-4 leukemia. Described as above. To be noted: 10 µM unless noted.
Consider `NNc1nnc2nc(Nc3ccccc3)nc(Nc3ccc(S(N)(=O)=O)cc3)n12`, for which the growth is 105% (inactive).
The same measure, in the same setting: in the case of `Brc1ccc2[nH]cc(-c3nn4cc(-c5nccs5)nc4s3)c2c1` it was 16.5% (inactive); in that of `Nn1c(=O)n(-c2cccc(C(F)(F)F)c2)c(=O)c2cc(-c3ccc(F)cc3F)ccc21`, 4.48% (active).
Take `CN(C)CCNc1ccc2ncc(C#Cc3cncc(C(=O)Nc4ccc(CN5CCN(C)CC5)c(C(F)(F)F)c4)c3)n2n1`: the growth was -9.54% (active).
As to `O=S(=O)(Oc1ccc(-c2cn3ccoc3n2)cc1)C1CCCCC1`, the growth was 93.5% (inactive).
Still for that read-out and setting: in the case of `O=C(N/N=C\c1ccc([N+](=O)[O-])cc1)c1ccc2nc(-c3ccc(Br)cc3)[nH]c2c1` it was 5.71% (active); in that of `Cc1ccsc1[C@H]1c2[nH]c3ccccc3c2C[C@H]2C(=O)N(CCCCCCC(=O)NO)CC(=O)N12`, 40% (inactive).
`Cc1ccc(N2CCN(C3=C(Cl)C(=O)c4ncccc4C3=O)CC2)cc1`: the growth was 13.9% (inactive).
Turning to `N#Cc1cccc(-c2cc(-c3ccc4c(c3)OCCO4)[nH]n2)c1`, the growth is 23% (inactive).
In the case of `COc1cc2cc(Oc3ccc(NC(=O)c4cc(C(F)(F)F)cc(C(F)(F)F)c4)cc3)c(C)nc2cc1OCCN1CCOCC1`, the growth was 66.1% (inactive).
The same measure, in the same setting: as for `N#C/C(=N\Nc1ccc(F)cc1)C(=O)Nc1cc(-c2ccccc2)nn1-c1ccccc1`, the figure is 21.9% (inactive).
Still for that read-out and setting: as for `CN(C)CCCOc1ccc(C(=C(c2ccccc2)C2CCCC2)c2ccc(OCCCN(C)C)cc2)cc1`, the figure is -58% (active); as for `NC(=O)c1ncn2c(=O)n(CCF)nnc12`, 29.9% (inactive); as for `CN1CCN(c2ccc(Nc3nc(NCCNS(=O)(=O)c4ccc(Cl)cc4)c4sccc4n3)cc2)CC1`, 73.6% (inactive).
Same read-out and setting: as for `COc1cc(-c2nc(-c3ccccc3)[nH]c2-c2ccnc(NCCCNS(=O)(=O)c3ccc(C(F)(F)F)cc3)n2)ccc1Cl`, the figure is -4.06% (active) and 16.3% (inactive).
On to `CC1(C)CC[C@]23CC[C@]4(C)[C@H](CC[C@@H]5[C@@]6(C)CC[C@H](N)C(C)(C)[C@@H]6CC[C@]54C)[C@H]2[C@H]1OC3`, for which the growth is -13.3% (active).
Turning to `Clc1ccc2[nH]cc(-c3nn4cc(-c5cccnc5)nc4s3)c2c1`, the growth was 94.5% (inactive).
With `NS(=O)(=O)c1ccc(Nc2nc(N/N=C/c3ccc4c(c3)OCO4)nc(Nc3ccccc3)n2)cc1`, the growth was 11.2% (inactive).
As for `Brc1cc(-c2cc(-c3ccc4c(c3)OCCO4)[nH]n2)cs1`, the growth was 27.8% (inactive).
Same read-out and setting: in the case of `CC1=C(C)C(=O)C(Nc2ccc(C)c(C)c2)=C(Br)C1=O` it was -14.7% (active).
For the compound `COC(=O)N1CCN(CCNCc2ccc(NC(=O)c3ccc(C)c(C#Cc4cnc5cccnn45)c3)cc2C(F)(F)F)CC1`, the growth is 8.21% (active).
On the same count and under the same terms, as for `O=C(CCCCCCN1CC(=O)N2[C@@H](c3cccs3)c3[nH]c4ccccc4c3C[C@H]2C1=O)NO`, the figure is 19.3% (inactive); as for `C=C(C)[C@@H]1CC[C@]2(C(=O)N3CCN(C)CC3)CC[C@]3(C)[C@H](CC[C@@H]4[C@@]5(C)CC[C@H](OP(=O)(OCC)OCC)C(C)(C)[C@@H]5CC[C@]43C)[C@@H]12`, 36.3% (inactive).
Still for that read-out and setting: as for `CC(=O)N(O)CCCCCNC(=O)CCC(=O)N(O)CCCCCNC(=O)CCC(=O)N(O)CCCCCN(CCCCCCCCCC[P+](c1ccccc1)(c1ccccc1)c1ccccc1)CCCCCCCCCC[P+](c1ccccc1)(c1ccccc1)c1ccccc1`, the figure is 8.41% (active); as for `Cc1[nH]c(C(=O)Nc2ccccc2OCc2cccc(C(=O)NCCN)c2)cc1Cl`, 68.6% (inactive).
As to `CCOC(=O)Nc1ccc2c(ccn2C(=O)c2cccc(F)c2)c1`, the growth was 30.2% (inactive).
Same read-out and setting: in the case of `O=C(Nc1ccc(N=Cc2c(O)[nH]c3ccccc23)cc1)Nc1ccc(S(=O)(=O)Nc2ncccn2)cc1` it was 121% (inactive); in that of `Fc1cccc(Cl)c1/C=N/Nc1nc(N/N=C/c2c(F)cccc2Cl)nc(N2CCCCC2)n1`, 13.7% (inactive); in that of `CCc1nnc(NC(=O)c2cc(-c3ccc(Cl)cc3Cl)oc2C)s1`, 99.3% (inactive).
`C/C(=N\NC(=O)Nc1ccccc1)c1nnn(-c2ccc([N+](=O)[O-])cc2)c1C`: the growth is 103% (inactive).
On the same count and under the same terms, in the case of `C#C[C@]1(O)CC[C@H]2[C@@H]3CC=C4c5sc(Nc6cc(Cl)ccc6OC)nc5CC[C@]4(C)[C@H]3CC[C@@]21C` it was 1.34% (active); in that of `O=C(O)CC1CCN(c2ccc3nnc(Cl)n3n2)CC1`, 109% (inactive).
The same measure, in the same setting: in the case of `Cc1cc2nc(C(Cl)Cl)nc(-c3ccc(S(=O)(=O)N(C)C)cc3)n2n1` it was 28.4% (inactive); in that of `CCOC(=O)c1ccccc1NC1=C(Cl)C(=O)c2nc(C)ccc2C1=O`, 84.8% (inactive).
The same measure, in the same setting: as for `Cc1ccc([C@H]2c3[nH]c4ccccc4c3C[C@H]3C(=O)N(CCCCCCC(=O)NO)CC(=O)N23)s1`, the figure is 12.5% (inactive); as for `NC1CC2(CCN(c3cnc(C(=O)Nc4cc(F)cc5cccnc45)cn3)CC2)C1`, 40.8% (inactive).
As for `O=C(CSc1nc2ccccc2c(=O)n1-c1ccc(Cl)cc1)N/N=C/c1ccc(Oc2ccc(Cl)cc2)cc1`, the growth is -25.1% (active).
As for `CCCCSC1=C(Cl)CN(c2ccc(Cl)cc2)C1=O`, the growth was 86.2% (inactive).
On the same count and under the same terms, in the case of `CC(=O)/C(N=Nc1ccc2oc(=O)ccc2c1)=C(\C)O` it was 16.4% (inactive); in that of `CCOC(=O)c1c(NC(=O)c2ccc(C(F)(F)F)cc2)sc2c3c(ccc12)OCN(C)C3`, -8.7% (active).
